Screening results: PubChem BioAssay, The Scripps Research Institute Molecular Screening Center
pPAFAH FP inh – pPAFAH enzyme inhibitors, primary screen, biochemical, fluorescence polarization, human | recombinant pPAFAH, FP-rhodamine probe fluorescence polarization | inhibition, % at 3.39 µM | hit rate 1.5% among 330,000 | AID 463082, 2010;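 active means inhibition above the mean inhibition across the screen plus 3 SD, cut at about 25% in these data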;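 further: inhibitors block binding of the rhodamine activity-based probe so polarization drops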
Target sequence (Q13093 whole entry, looked up): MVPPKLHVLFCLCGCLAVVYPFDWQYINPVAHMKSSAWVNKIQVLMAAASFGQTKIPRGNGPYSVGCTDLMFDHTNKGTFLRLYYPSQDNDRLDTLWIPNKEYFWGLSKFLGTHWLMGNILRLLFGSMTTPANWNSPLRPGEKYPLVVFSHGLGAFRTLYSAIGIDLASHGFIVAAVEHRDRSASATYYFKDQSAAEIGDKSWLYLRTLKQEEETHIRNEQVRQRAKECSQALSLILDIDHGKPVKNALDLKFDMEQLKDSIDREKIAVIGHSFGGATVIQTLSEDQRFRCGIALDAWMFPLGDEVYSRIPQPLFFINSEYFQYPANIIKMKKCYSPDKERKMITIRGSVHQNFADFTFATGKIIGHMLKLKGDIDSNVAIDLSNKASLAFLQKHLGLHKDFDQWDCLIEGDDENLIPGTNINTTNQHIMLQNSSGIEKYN
PAFAH2 FP inh – PAFAH2 enzyme inhibitors, primary screen, biochemical, fluorescence polarization, human; Platelet-activating factor acetylhydrolase 2, cytoplasmic (Homo sapiens), Q99487; recombinant PAFAH2, FP-rhodamine activity probe; inhibition, % at 3.39 µM; hit rate 0.99% among 340,000;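 active means inhibition above the mean over all tested compounds plus 3 SD, cut at about 30% in these data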;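 further: inhibitors block probe labeling of enzyme so polarization drops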
Fh CTSL1 inh – Fasciola hepatica cathepsin L1 inhibitors, primary screen, counter-screen for PFM18AAP inhibitor project, biochemical, QFRET, fluorogenic peptide substrate; recombinant F. hepatica cathepsin L1, Z-Leu-Arg-MCA fluorescence; inhibition, % at 5.96 µM; hit rate 0.49% among 300,000; AID 1906, 2009;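 active means inhibition above the mean of all tested compounds plus 3 SD, set per screening campaign, cut at about 17% in these data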
PAFAH1B3 inh – PAFAH1B3 enzyme inhibitors, primary screen, biochemical, fluorescence polarization, human. Platelet-activating factor acetylhydrolase IB subunit alpha1 (Homo sapiens), Q15102. recombinant PAFAH1B3, FP-rhodamine probe. inhibition, % at 3.39 µM. hit rate 0.28% among 340,000;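 active means inhibition above the screen-wide average of all tested compounds plus 3 SD, cut at about 25% in these data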
Target sequence (Q15102 whole entry, looked up): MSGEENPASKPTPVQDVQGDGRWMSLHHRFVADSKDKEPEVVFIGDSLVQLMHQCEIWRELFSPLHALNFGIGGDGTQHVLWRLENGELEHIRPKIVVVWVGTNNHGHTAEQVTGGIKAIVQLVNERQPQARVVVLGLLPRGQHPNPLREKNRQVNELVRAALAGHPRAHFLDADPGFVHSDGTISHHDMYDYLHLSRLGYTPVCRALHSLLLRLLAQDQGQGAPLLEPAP
PP5 primary – PP5 phosphatase inhibitors, primary screen, biochemical, fluorescence | Serine/threonine-protein phosphatase 5 (Homo sapiens), P53041 | purified PP5c, OMFP substrate fluorescence | inhibition, % at 6.7 µM | hit rate 0.18% among 320,000;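 active means inhibition above the campaign's mean inhibition across all tested compounds plus 3 SD, cut at about 9.5% in these data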
PAFAH1B2 FP inh – PAFAH1B2 enzyme inhibitors, primary screen, biochemical, fluorescence polarization, human | hit rate 1.2% among 340,000 | Platelet-activating factor acetylhydrolase IB subunit alpha2 (Homo sapiens), P68402 | inhibition, % at 3.39 µM | AID 492953, 2010 | recombinant PAFAH1B2, FP-rhodamine activity probe;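 active means inhibition above the mean of all tested compounds plus 3 SD, cut at about 24% in these data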
pPAFAH FP conf – pPAFAH (PLA2G7) enzyme inhibitors, confirmation, biochemical, fluorescence polarization, human; shares compounds with pPAFAH FP inh; hit rate 72% among 2,300; AID 463230, 2010; inhibition, % at 3.39 µM; recombinant pPAFAH, FP-Rh probe fluorescence polarization;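 active means mean inhibition of the triplicate above the hit cutoff set for the earlier primary screen, cut at about 25% in these data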
Numbers stand for hits; 0 = inactive; - = not tested or not shown. Only some compounds are listed: those with a hit (about 3% of all), similar ones and a draw of the others.

SMILES	pPAFAH FP inh	PAFAH2 FP inh	Fh CTSL1 inh	PAFAH1B3 inh	PP5 primary	PAFAH1B2 FP inh	pPAFAH FP conf
CN(CCO)c1ccc(C=NNc2ccc([N+](=O)[O-])cc2S(=O)(=O)Nc2ccccc2C(=O)O)cc1	49	-	-	-	-	-	55
Cc1c(NC(=O)c2ccc3c(c2)C(=O)N(CC2CCCO2)C3=O)cccc1C(=O)O (configuration not stated)	0	0	0	0	0	0	-
Cc1c(NC(=O)COc2ccc(C(C)C)cc2)c(=O)n(-c2ccccc2)n1C	0	0	0	0	0	0	-
C=CCn1c(SCC(=O)c2cccs2)nnc1-c1cccc(OC)c1	0	0	0	0	0	0	-
O=C1C=C(c2ccccc2)C(c2ccccc2)C1 (configuration not stated)	-	0	-	0	-	0	-
COc1cc(/C=N/NC(=O)c2ccncc2)ccc1OC(=O)c1cc(OC)c(OC)c(OC)c1	0	0	0	0	0	0	-
Oc1ccc(-c2cn3c(n2)SCC3)cc1	0	0	0	0	0	0	-
O=C(O)c1ccccc1Nc1cccc(OCc2ccc3ccccc3n2)c1	35.7	0	0	0	0	0	31.3
Cc1ccc(C(=O)N2CCC(C(=O)Nc3cccc([N+](=O)[O-])c3)CC2)cc1	0	0	0	0	0	0	-
O=C1NN(c2ccc(Br)cc2)C(=O)/C1=C\c1ccc(O)cc1O	37	0	0	0	0	0	25
O=C(Nc1nccs1)C1CC=CCC1 (configuration not stated)	0	0	0	0	0	0	-
O=C(Nc1cnn(Cc2ccccc2)c1)NC12CC3CC(CC(C3)C1)C2	0	0	0	0	0	0	-
COc1ccc([C@H]2C(C(=O)O)=C[C@@H](C(C)(C)C)N2S(=O)(=O)c2ccccc2)cc1	0	0	-	0	-	0	-
Cc1cc(NC(=O)CSCC(=O)OCc2nnc(-c3ccc(F)cc3)o2)no1	0	0	-	0	-	0	-
CC(=O)N1CCN(c2ccc(Nc3ncnc4c3oc3ccccc34)cc2)CC1	69	0	0	0	0	0	67
O=C(O)c1ccc2c(c1)C1C=CCC1C(c1cc3c(cc1Br)OCO3)N2 (configuration not stated)	0	0	0	0	0	0	-
N#CC1=C(N)Oc2n[nH]c(-c3cccs3)c2C1c1ccsc1 (configuration not stated)	37.8	0	0	0	0	0	0
CNC(=S)N1N=C(c2ccc(C)cc2)CC1c1ccc(Br)cc1 (configuration not stated)	0	0	0	0	0	0	-
O=C(NCc1cccnc1)c1ccc(-c2ccccc2[N+](=O)[O-])o1	56	0	0	0	0	0	0
CCN1CCN(C(=S)Nc2ccsc2C(=O)OC)CC1	60.4	0	0	0	0	0	0
O=c1c(O)c(-c2cc(O)c(O)c(O)c2)oc2cc(O)cc(O)c12	66.1	0	0	40.9	0	32.4	81.5
Cc1ccc(N2NC(=O)/C(=C\c3cc4c(cc3[N+](=O)[O-])OCO4)C2=O)cc1C	48	50	0	0	0	0	0
Nc1cc(-c2nn[nH]n2)ccc1F	42.6	0	0	0	0	0	0
CN1CCN(CC(=O)N2N=C(c3cccs3)CC2c2ccco2)CC1 (configuration not stated)	0	0	0	0	0	0	-
Cc1ccc(S(=O)(=O)NNC(=O)C2CCCCC2)cc1	0	0	0	0	0	0	-
SMILES	pPAFAH FP inh	PAFAH2 FP inh	Fh CTSL1 inh	PAFAH1B3 inh	PP5 primary	PAFAH1B2 FP inh	pPAFAH FP conf
N#C/C(=C\c1cc(Cl)c(OCc2ccc(Cl)cc2)c(Cl)c1)C(N)=O	0	-	0	-	0	-	-
COc1ccccc1-n1c(SCC(=O)Nc2cccc3ccccc23)nc(O)cc1=O	37.5	0	0	0	0	0	0
O=C1CCCCC1Nc1ccc2ccccc2c1 (configuration not stated)	-	0	-	0	-	0	-
COc1ccccc1NC(=O)CSc1sc2c(O)cc(=O)[nH]c2c1C#N	39	0	0	0	0	0	0
Oc1c(Br)cc(/C=N/Nc2ccc(Cl)nn2)cc1Br	52.0	32.7	0	27.8	0	0	58.2
COc1ccc(S(=O)(=O)/N=C2/NC(=O)/C(=C\c3ccco3)S2)cc1	35	0	0	0	0	0	0
Cc1ccc(NS(=O)(=O)c2ccc(NC(=O)CN(c3cc([N+](=O)[O-])ccc3C)S(C)(=O)=O)cc2)c(C)c1	41.8	0	0	0	0	0	51.1
N#Cc1c(SCC(=O)Nc2cccc(C(F)(F)F)c2)sc2c(O)cc(=O)[nH]c12	40	0	0	0	0	0	0
CCn1cc(C(=O)NCc2ccc3c(c2)OCO3)c(=O)c2cc(S(=O)(=O)N3CCOCC3)ccc21	0	0	0	0	0	0	-
C=CCn1c(N/N=C/c2ccc(O)cc2)nc2ccccc2c1=O	35	0	0	0	0	0	0
CCN(CC)c1ccc(NS(=O)(=O)c2ccc3c(c2)oc(=O)n3C)c(C)c1	40.5	0	0	0	0	0	43.9
Cc1cc(C)nc(N/N=C/C2=C(N3CCOCC3)C(=C\c3ccc(Cl)cc3)/CC2)n1	62.4	0	0	0	0	0	98.1
CSCCC(NS(=O)(=O)c1ccccc1F)C(=O)NCCCn1nc(C)cc1C (configuration not stated)	0	0	0	0	0	0	-
CCOC(=O)c1c(S(=O)(=O)NCC(=O)Nc2cccc(C)c2)c(C)n(C)c1C	0	0	0	0	0	0	-
Cc1cc(C)cc(NS(=O)(=O)c2ccc3[nH]cc(C(=O)N4CCc5ccccc54)c(=O)c3c2)c1	0	0	0	0	0	0	-
O=C(Nc1ccc(-c2csc(Nc3ccc(Cl)cc3)n2)cc1)c1cccc(C(F)(F)F)c1	44.4	-	0	-	0	-	0
Oc1ccc(-c2cn3c(n2)SCC3)cc1O	56	0	0	0	0	0	0
COc1ccc(O)c(C(=O)C2c3ccccc3C(=O)N2c2ccc(C)cc2)c1 (configuration not stated)	40	0	0	0	0	0	0
N#Cc1ccc(N)cc1OCCCN1CCCCC1	-	0	-	0	-	0	-
Cc1cc(C)c(Nc2cc(S(=O)(=O)O)c(N)c3c2C(=O)c2ccccc2C3=O)c(C)c1	89	83	0	46	0	63	92
CCn1nc2cc(C(=O)NCCc3cccs3)ccc2c1OC	50	0	0	0	0	0	0
CCOc1ccc(S(=O)(=O)N(C)CC(=O)N2CCN(CC)CC2)cc1	0	0	0	0	0	0	-
CCOC(=O)/C(=C/c1ccco1)NC(=O)c1ccc(Br)o1	0	0	0	0	0	0	-
O=c1cc(-c2ccccc2Cl)oc2c(NS(=O)(=O)c3cc(Cl)cc(Cl)c3O)ccc(O)c12	41	0	0	0	0	0	78
